Assay results from PubChem BioAssay AID588727 (Southern Research Specialized Biocontainment Screening …, 2011).
Out of some 350,000 compounds screened, about 450 (0.13%) were called active. No rule for the calls is given here. These entries were drawn from the full list. Results with a measured potency or affinity are listed apart.

Test: inhibitors of VEEV TC-83 cytopathic effect, confirmation, Vero cells (AID 588727)
Conditions: VEEV TC-83 cytopathic effect inhibition, at 20 µM; stronger effect = higher value unless noted
In the case of `CC(C)OC(=O)CSc1nnc(CNc2ccc(Cl)cc2)n1Cc1ccccc1`, the inhibition is reported as “inactive”. For `Cc1cc(/N=C/C=C2/N(C)c3ccccc3C2(C)C)n(CCC#N)n1`, the inhibition was 1.39% (inactive). In the case of `CC(=O)Nc1c2c(nn1-c1cccc(Cl)c1)CS(=O)(=O)C2`, the inhibition is reported as “inactive”. In the case of `O=C(COC(=O)/C=C/c1ccc(F)cc1)NC1CCCC1`, the inhibition is reported as 2.24% (inactive). In the case of `Cn1nnnc1Sc1ncnc2scc(-c3ccc(C(F)(F)F)cc3)c12`, the inhibition is reported as “inactive”. In the case of `CCCCCC1CC(CC(=O)Nc2ccc([N+](=O)[O-])cc2)OC1=O` (stereo not drawn), the inhibition is reported as “inactive”. In the case of `NC(=NC1CCCCC1)c1ccc(Cl)cc1`, the inhibition is reported as 0.26% (inactive). With `CCCCn1c(=O)[nH]c(=O)c2c1nc(CN(C)Cc1cccc(OC)c1OC)n2CCC` the inhibition was 6.28% (inactive). In the case of `CCCCCC(=O)N1C[C@@H](n2cc(COC(=O)c3ccccc3)nn2)[C@H](O)C[C@@H]1c1ccc(OC)cc1`, the inhibition is reported as 0.24% (inactive). In the case of `Cc1cccc(-n2ncc3c(N4CC(C)CC(C)C4)ncnc32)c1` (stereo not drawn), the inhibition is reported as 1.8% (inactive). In the case of `Cc1cccc(C(=O)NCCNC(=O)c2cccc(C)c2)c1`, the inhibition is reported as “inactive”. In the case of `CNC(=O)C1=C(C)Nc2nc3ccccc3n2C1c1ccc(F)cc1` (stereo not drawn), the inhibition is reported as 0.17% (inactive). In the case of `O=C(CC(=O)c1cccc([N+](=O)[O-])c1)Nc1ccccc1Cl`, the inhibition is reported as “inactive”. In the case of `Cc1ccc(S(=O)(=O)N2C[C@@H](C)[C@]3(C2)[C@H](O)[C@H](OC(=O)NC2CC2)C[C@H]2C(=O)N(c4ccccc4)C(=O)[C@H]23)cc1`, the inhibition is reported as 11.5% (inactive). With `Cc1ccc(S(=O)(=O)N2C[C@@H](C)[C@]3(C2)[C@H](O)[C@H](OC(=O)NCc2ccccc2)C[C@H]2C(=O)N(c4ccccc4)C(=O)[C@H]23)cc1` the inhibition was 5.33% (inactive). With `COCCNC(=O)CN(c1ccc(OC)c(OC)c1)S(=O)(=O)c1ccc(C)cc1` the inhibition was 1.04% (inactive). With `COC(=O)c1ccc(-n2c(C)cc(C(=O)COC(=O)CNS(=O)(=O)c3ccc(C)cc3)c2C)cc1` the inhibition was 0.63% (inactive). In the case of `CCC(CC)c1nnc(NC(=O)c2c(C)nn(Cc3ccccc3Cl)c2C)s1`, the inhibition is reported as 7.55% (inactive). In the case of `CC(=O)Nc1ccc(NC(=O)c2c(C)nn(Cc3ccccc3Cl)c2C)cc1`, the inhibition is reported as “inactive”. In the case of `CC1CC(=O)N(C)c2cc([N+](=O)[O-])ccc2N1` (stereo not drawn), the inhibition is reported as 1.14% (inactive). In the case of `COC(=O)c1cccc(NC(=S)N2CCOCC2)c1`, the inhibition is reported as 0.95% (inactive). With `CCCCCC(=O)N1C[C@@H](n2cc(COC(=O)c3ccccc3)nn2)[C@H](O)C[C@@H]1c1ccccc1` the inhibition was “inactive”. With `c1ccc(-c2nc3c([nH]2)CCc2nonc2-3)cc1` the inhibition was 2.3% (inactive). In the case of `COn1c(-c2ccccc2)nc2c1CCc1c-2no[n+]1[O-]`, the inhibition is reported as 5.93% (inactive). For `Cc1ccccc1CC(=O)c1ccc(O)c(C)c1O`, the inhibition was 5.23% (inactive). For `CCc1ccc(NC(=O)CS(=O)CC(=O)Nc2ccc(-n3cnnn3)c(C)c2)cc1` (stereo not drawn), the inhibition was 2.1% (inactive). For `CCOc1ccc(/C=C/c2nc(C#N)c(NCCCOC)o2)cc1`, the inhibition was 6.2% (inactive). For `CCNc1oc(/C=C/c2ccc(OCC)cc2)nc1C#N`, the inhibition was 6.65% (inactive). In the case of `CC1=C(C(=O)Nc2ccccn2)C(c2ccc(Br)cc2)NC(=S)N1` (stereo not drawn), the inhibition is reported as 2.92% (inactive). With `O=C(O)c1ccccc1Nc1ccc([N+](=O)[O-])cc1C(=O)O` the inhibition was “inactive”. For `O=C(O)c1cc([N+](=O)[O-])ccc1Nc1ccccc1`, the inhibition was 0.6% (inactive). With `O=C(Nc1cccnc1)c1cccnc1Cl` the inhibition was 0.62% (inactive). With `CCCCOc1ccc(C(=O)Nc2ccc(N3CCN(C(C)=O)CC3)cc2)cc1` the inhibition was 3.29% (inactive). In the case of `CCOc1ccc(C(=O)Nc2ccc(N3CCN(C)CC3)cc2)cc1`, the inhibition is reported as 2.08% (inactive). For `CCc1ccc(NC(=O)CC2C(=O)N(c3cccc(OC)c3)C(=O)N2CCOC)cc1` (stereo not drawn), the inhibition was 1.82% (inactive). With `Cc1cc(NC(=O)C(C)SCC(=O)OCC(=O)N(Cc2ccccc2)C(C)(C)C)no1` (stereo not drawn) the inhibition was 1.5% (inactive). With `Cc1cccc(N(Cc2ccccc2)C(=O)CSC(C)C(=O)Nc2cc(C)on2)c1` (stereo not drawn) the inhibition was 7.94% (inactive). With `CCOC(=O)Cn1cc(C(=O)C2CC2)c2ccccc21` the inhibition was 1.2% (inactive). With `O=c1c2cc([N+](=O)[O-])ccc2nc(CN2CCN(c3ccccn3)CC2)n1-c1ccccc1F` the inhibition was 1.21% (inactive). With `COc1cccc(-n2c(CN3CCOCC3)nc3ccc([N+](=O)[O-])cc3c2=O)c1` the inhibition was 7.79% (inactive). In the case of `COc1cccc(-n2c(CN3CCN(c4ccccc4)CC3)nc3ccc([N+](=O)[O-])cc3c2=O)c1`, the inhibition is reported as 2.74% (inactive). In the case of `CCC(CC)N1CCN(Cc2nc3ccc([N+](=O)[O-])cc3c(=O)n2-c2ccccc2F)CC1`, the inhibition is reported as 22.2% (inactive). For `COc1cc(NC(=O)c2sc3ncn(CC(=O)N4CCCCC4C)c(=O)c3c2C)cc(OC)c1OC` (stereo not drawn), the inhibition was 11.6% (inactive). In the case of `Cc1ccc(CN2CC(C(=O)NNC(=O)c3ccc(F)cc3)CC2=O)cc1` (stereo not drawn), the inhibition is reported as “inactive”. In the case of `COCCCNC(=O)c1cc(-c2cccnc2)nc2ccccc12`, the inhibition is reported as “inactive”. In the case of `COCCNC(=O)COC(=O)c1cc(-c2ccc(OC)cc2)nc2ccccc12`, the inhibition is reported as 0.73% (inactive). For `Cc1cccc2cc(CN(CCN(C)C)C(=S)NCc3ccco3)c(=O)[nH]c12`, the inhibition was 6.74% (inactive). In the case of `CN(C)CCN(Cc1cc2cc3c(cc2nc1Cl)OCO3)C(=O)c1ccco1`, the inhibition is reported as 1.49% (inactive). In the case of `CCN(CC)CCNC(=O)c1cc2c(=O)n(CC)c3ccccc3c2s1`, the inhibition is reported as 8.46% (inactive). In the case of `CC1(C)NC(=O)N(CC(O)CN2CCOCC2)C1=O` (stereo not drawn), the inhibition is reported as 1.64% (inactive). For `Cc1cc(NC(=O)COc2ccccc2C)ccc1NC(=O)c1ccco1`, the inhibition was 2.11% (inactive). For `COc1ccc(S(=O)(=O)N(C)c2ccc(C(=O)Nc3cccnc3)cc2)cc1`, the inhibition was 8.16% (inactive). For `C=C1CC2C(=O)N(Cc3cc(OC)ccc3OC)C(C(=O)OCC)(C(=O)OCC)C1N2C(=O)OC(C)(C)C` (stereo not drawn), the inhibition was “inactive”. For `COc1ccc(/C=C2\CN(Cc3ccccc3)C/C(=C\c3ccc(OC)cc3OC)C2=O)c(OC)c1`, the inhibition was 6.18% (inactive). In the case of `CCN1C/C(=C/c2ccc(OC)c(O)c2)C(=O)/C(=C/c2ccc(OC)c(O)c2)C1`, the inhibition is reported as “inactive”. With `Cc1cc(C)cc(-n2ncc3c2CCCC3NC(=O)CCCn2cncn2)c1` (stereo not drawn) the inhibition was 0.41% (inactive). For `COc1ccccc1C1CCCN1Cc1nc(-c2cc3c(cc2Cl)OCO3)oc1C` (stereo not drawn), the inhibition was 3.15% (inactive). In the case of `CCOc1ccccc1-c1nc(CN2CCCC2c2nccs2)c(C)o1` (stereo not drawn), the inhibition is reported as 8.27% (inactive). With `COc1ccc(OC)c(S(=O)(=O)NCCS(=O)(=O)N2CCN(c3ccccc3)CC2)c1` the inhibition was 0.7% (inactive). In the case of `Cc1nc2ccccc2c(=O)n1NC(=O)/C=C/c1ccc(Br)cc1`, the inhibition is reported as “inactive”. In the case of `Cc1c(NC(=O)Nc2ccccc2)c(=O)n(-c2ccccc2)n1C`, the inhibition is reported as “inactive”. With `O=C(NNC(=O)c1ccc2ccccc2c1O)NC1CCCCC1` the inhibition was 2.22% (inactive). In the case of `O=C(NC1CCCCC1)c1cc2ccccc2cc1O`, the inhibition is reported as “inactive”. In the case of `O=S(=O)(c1cccc2nsnc12)N1CCc2ccccc21`, the inhibition is reported as “inactive”. For `Cc1nnc(N2CCCC(C(=O)NCc3cccc(F)c3)C2)c2nn(-c3ccccc3)c(C)c12` (stereo not drawn), the inhibition was 7.4% (inactive). For `Cc1ccc(CNc2nc(N)c([N+](=O)[O-])c(NCCO)n2)cc1`, the inhibition was 5.11% (inactive). For `O=c1c2sccc2nc(SCc2cc(=O)n3cc(Cl)ccc3n2)n1-c1ccc(F)cc1`, the inhibition was 6.28% [measured here: 10K pilot screen inhibition, stronger effect = higher value] and the outcome was “inactive”. With `COCCNC(=O)c1cc2oc3ccccc3c2n1C` the inhibition was 3.48% (inactive). For `CCOc1ccccc1CNC(=O)c1cc2occc2n1C`, the inhibition was 3.56% (inactive). With `COc1cccc(CNC(=O)c2cc3oc4ccccc4c3n2C)c1OC` the inhibition was 55% (inactive). With `Cc1ccc2c(c1)cc(C(=O)N[C@@H](Cc1ccccc1)C(=O)O)n2C` the inhibition was “inactive”. With `Cc1ccc(CNC(=O)c2cc3c(=O)n(C)c4ccccc4c3n2C)cc1` the inhibition was 0.2% (inactive). In the case of `Cn1c(C(=O)NCc2cccs2)cc2c(=O)n(C)c3ccccc3c21`, the inhibition is reported as 0.66% (inactive). With `Cn1c(C(=O)NCC2CCCO2)cc2oc3ccccc3c21` (stereo not drawn) the inhibition was 6.64% (inactive). For `Cc1c(C(=O)NCc2cccs2)oc2ccccc12`, the inhibition was 1.87% (inactive). For `CC(C)CCC(=O)N1CCC(N2CCC(C(=O)NCc3ccccn3)CC2)CC1`, the inhibition was 0.93% (inactive). For `CC(C)(C)n1nc2c(c1NC(=O)c1ccc(F)c(F)c1)CS(=O)(=O)C2`, the inhibition was 0.7% (inactive). In the case of `O=C(C1CC(=O)N(c2ccc(F)cc2)C1)N1CCCCCC1` (stereo not drawn), the inhibition is reported as “inactive”. In the case of `O=C1c2cccnc2C(=O)N1CO`, the inhibition is reported as 0.3% (inactive). For `CC(C)(C)C1CCc2c(sc3c2C(=O)NC(c2ccco2)N3)C1` (stereo not drawn), the inhibition was 0.21% (inactive). In the case of `CCC(=O)Nc1cc(C(=O)O)ccc1Sc1ccccc1`, the inhibition is reported as 0.44% (inactive). In the case of `Cn1cc(CCC(=O)NCc2cccc(Cl)c2)c2ccccc21`, the inhibition is reported as 0.85% (inactive). With `O=C(COC(=O)c1ccc(Cl)cc1[N+](=O)[O-])NCc1ccco1` the inhibition was 0.06% (inactive). In the case of `Cc1ccc(S(=O)(=O)Nc2ccc(C(=O)NCCCn3ccnc3)cc2)cc1[N+](=O)[O-]`, the inhibition is reported as 0.22% (inactive). With `COc1ccc(COC(=O)c2cccc(S(=O)(=O)N3CCN(C(C)=O)CC3)c2)cc1F` the inhibition was 1.43% (inactive). With `CC(=O)OC1CCC2(C)C3CCC4(C)C(C(C)=O)CCC4C3CC3OC32C1` (stereo not drawn) the inhibition was 4.89% (inactive). For `CC(=O)OC1CC[C@]2(C#N)[C@H]3CC[C@]4(C)[C@H](C5C=CC(=O)O5)CCC4(O)C3CCC2(O)C1` (stereo partly drawn), the inhibition was 21.3% (inactive). In the case of `C[C@]12CCC3C(CC[C@@H]4C[C@@H](O)CC[C@]34C)C1CC[C@@H]2O` (stereo partly drawn), the inhibition is reported as 1.93% (inactive). In the case of `CC(=O)OC1CC2(O)C3CCC4CC(O)CCC4(C)C3CCC2(C)C1C1=CC(=O)OC1` (stereo not drawn), the inhibition is reported as 24.4% (inactive). With `C[C@]12CCC3C(CC[C@H]4C[C@H](O)CC[C@]34C)C1CC(=O)[C@@H]2O` (stereo partly drawn) the inhibition was 2.26% (inactive). For `CC12CC[C@H]3[C@@H](CCC4(O)C[C@H](O)CCC34/C=N/NC(=O)Cc3ccccc3)C1(O)CCC2C1=CC(=O)OC1` (stereo partly drawn), the inhibition was 1.62% (inactive). For `CC12CC[C@H]3[C@@H](CCC4(O)C[C@H](O)CCC34/C=N/NC(=O)c3ccccc3F)C1(O)CCC2C1=CC(=O)OC1` (stereo partly drawn), the inhibition was 8.49% (inactive).
